Test results taken from PubChem BioAssay.
The source made the active and inactive calls.

Experiments:
[1] = optical density shifts of acrAB sulA E. coli – strain DRC41, OD650, 48 h, E. coli filamentation inducer project, primary screen (AID 1152); conditions: higher = more signal, called active from +8 up or from −8 down;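 further: E. coli MC1000 strain DRC41 lacking acrAB efflux pump and sulA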
[2] = probe aLefty1 binding on compound microarray – biochemical, small-molecule microarray, 635/667 nm fluorescence, primary screen (AID 1153); conditions: higher = more signal;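 further: score merges spot fluorescence with signal-to-noise ratio from the scanned slide images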
[3] = plasmodial surface anion channel blockers, osmotic lysis – cell-based, P. falciparum Indochina, OD700, 1 h, primary screen (AID 1154); conditions: P. falciparum Indochina infected RBC osmotic lysis, higher = more signal, called active from +8 up or from −8 down
[4] = plasmodial surface anion channel blockers, osmotic lysis – cell-based, P. falciparum Indochina, OD700, 2 h, primary screen (AID 1155);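 further: lysis reports solute entry through the parasite surface anion channel PSAC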; conditions: P. falciparum Indochina infected erythrocytes, higher = more signal, called active from +8 up or from −8 down
[5] = changes in parasitized red cell lysis, either direction – P. falciparum Indochina, OD700, 3 h, PSAC antagonist project, primary screen (AID 1156); conditions: P. falciparum-infected erythrocytes, osmotic lysis, higher = more signal, called active from +8 up or from −8 down
[6] = plasmodial surface anion channel blockers, osmotic lysis – cell-based, P. falciparum Indochina, OD700, 18 h, primary screen (AID 1157); conditions: P. falciparum Indochina infected erythrocytes, osmotic lysis OD700, 18 h; higher = more signal, called active from +8 up or from −8 down
[7] = S6 kinase pathway phospho-S6 level changes – cell-based, A549, cytoblot, luminescence, serum-stimulated, primary screen (AID 1158); conditions: 5 h, higher = more signal;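 further: serum-stimulated A549 lung adenocarcinoma cells; signal is phosphorylated S6 detected by cytoblot immunostaining with HRP secondary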
[8] = biological target: NADPH oxidase 2 (Homo sapiens) (UniProt P04839); assay: compounds shifting NOX2 Amplex Red fluorescence – cell-based, HEK293-NOX2, PMA-stimulated, NOX inhibitor project, primary screen (AID 1159); conditions: 45 min, higher = more signal, called active from +8 up or from −8 down; further: test concentration not given here
Sequence of NADPH oxidase 2 (Homo sapiens) (P04839 whole entry, looked up): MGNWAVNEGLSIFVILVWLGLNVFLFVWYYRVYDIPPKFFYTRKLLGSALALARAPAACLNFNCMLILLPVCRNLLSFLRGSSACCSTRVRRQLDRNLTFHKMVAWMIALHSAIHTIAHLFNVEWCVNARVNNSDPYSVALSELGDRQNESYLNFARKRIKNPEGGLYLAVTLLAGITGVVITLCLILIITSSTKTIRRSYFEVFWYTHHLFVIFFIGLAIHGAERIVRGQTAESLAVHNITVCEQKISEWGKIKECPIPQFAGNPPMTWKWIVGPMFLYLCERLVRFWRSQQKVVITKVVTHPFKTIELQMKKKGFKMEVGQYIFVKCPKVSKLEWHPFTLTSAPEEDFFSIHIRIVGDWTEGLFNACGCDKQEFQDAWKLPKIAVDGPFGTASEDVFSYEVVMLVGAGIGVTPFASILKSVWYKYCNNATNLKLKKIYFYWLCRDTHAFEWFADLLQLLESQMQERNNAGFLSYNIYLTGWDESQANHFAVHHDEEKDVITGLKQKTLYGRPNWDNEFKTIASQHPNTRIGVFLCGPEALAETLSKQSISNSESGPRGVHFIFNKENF

[9] = biological target: NADPH oxidase 4 (Homo sapiens) (UniProt Q9NPH5); assay: compounds shifting NOX4 Amplex Red fluorescence – cell-based, HEK293-NOX4, tetracycline-induced, NOX inhibitor project, primary screen (AID 1160); conditions: HEK293-NOX4, Amplex Red H2O2 fluorescence, 45 min; higher = more signal, called active from +8 up or from −8 down
Sequence of NADPH oxidase 4 (Homo sapiens) (Q9NPH5 whole entry, looked up): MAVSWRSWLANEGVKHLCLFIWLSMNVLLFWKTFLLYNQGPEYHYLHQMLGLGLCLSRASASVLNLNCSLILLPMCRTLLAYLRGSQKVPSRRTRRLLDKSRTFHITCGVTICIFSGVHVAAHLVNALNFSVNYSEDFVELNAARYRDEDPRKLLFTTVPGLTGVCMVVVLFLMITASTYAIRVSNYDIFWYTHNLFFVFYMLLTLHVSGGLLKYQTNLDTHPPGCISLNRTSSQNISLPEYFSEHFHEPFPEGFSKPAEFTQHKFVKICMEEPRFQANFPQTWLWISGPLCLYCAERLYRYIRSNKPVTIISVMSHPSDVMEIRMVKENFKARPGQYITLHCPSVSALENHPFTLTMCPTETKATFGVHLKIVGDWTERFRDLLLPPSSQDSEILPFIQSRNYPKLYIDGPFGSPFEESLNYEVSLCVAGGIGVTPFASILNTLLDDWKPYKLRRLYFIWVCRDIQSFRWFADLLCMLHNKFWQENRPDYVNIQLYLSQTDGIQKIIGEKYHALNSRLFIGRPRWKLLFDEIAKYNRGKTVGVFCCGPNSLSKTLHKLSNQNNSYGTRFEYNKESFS

[10] = biological target: NADPH oxidase 5 (Homo sapiens) (UniProt Q96PH1); assay: compounds shifting NOX5 Amplex Red fluorescence – cell-based, HEK293-NOX5, NOX inhibitor project, primary screen (AID 1161); conditions: HEK293-NOX5, ionomycin, 45 min, higher = more signal
Sequence of NADPH oxidase 5 (Homo sapiens) (Q96PH1 whole entry, looked up): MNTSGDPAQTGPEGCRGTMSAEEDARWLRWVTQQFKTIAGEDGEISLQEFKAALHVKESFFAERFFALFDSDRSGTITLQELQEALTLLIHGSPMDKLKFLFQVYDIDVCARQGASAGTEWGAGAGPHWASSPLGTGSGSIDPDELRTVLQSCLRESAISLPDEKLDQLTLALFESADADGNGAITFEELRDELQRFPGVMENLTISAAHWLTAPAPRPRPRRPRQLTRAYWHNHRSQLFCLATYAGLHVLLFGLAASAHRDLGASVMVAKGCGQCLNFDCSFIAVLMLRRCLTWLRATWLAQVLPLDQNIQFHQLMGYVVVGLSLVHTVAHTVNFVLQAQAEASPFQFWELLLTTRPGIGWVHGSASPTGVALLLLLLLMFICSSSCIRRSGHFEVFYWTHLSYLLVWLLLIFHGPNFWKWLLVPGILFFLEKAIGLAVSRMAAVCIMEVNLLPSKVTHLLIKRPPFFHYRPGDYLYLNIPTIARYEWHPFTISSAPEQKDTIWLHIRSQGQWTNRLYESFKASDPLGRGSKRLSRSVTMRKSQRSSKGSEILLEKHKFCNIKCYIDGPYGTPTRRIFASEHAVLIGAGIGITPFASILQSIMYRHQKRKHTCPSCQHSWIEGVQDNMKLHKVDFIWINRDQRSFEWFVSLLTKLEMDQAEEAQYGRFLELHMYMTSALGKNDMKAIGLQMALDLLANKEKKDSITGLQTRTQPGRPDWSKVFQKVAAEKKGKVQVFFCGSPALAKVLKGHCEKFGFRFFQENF

| Structure (SMILES) | z-score [1] | composite z-score [2] | z-score [3] | z-score [4] | z-score [5] | z-score [6] | z-score [7] | z-score [8] | z-score [9] | z-score [10] |
| --- | --- | --- | --- | --- | --- | --- | --- | --- | --- | --- |
| COCCOC(=O)N1C(=O)[C@@]2(c3cc(C#CCCO)ccc31)[C@H](c1ccccc1OCCO)N1[C@H](c3ccccc3)[C@H](c3ccccc3)OC(=O)[C@H]1[C@@H]2C(=O)Nc1nc2ccccc2s1 | -0.395 (inactive) | 0.241 | 13.1 (active) | 3.36 (inactive) | 0.621 (inactive) | 1.66 (inactive) | -0.202 | 1.18 (inactive) | 0.781 (inactive) | 1.53 |
| O[C@@H](Cc1ccccc1)[C@@H](/C=C/C1CC1)N(CC#Cc1ccccc1)Cc1cccc(Cl)c1 | 1.96 (inactive) | 0.161 | 1.49 (inactive) | 0.761 (inactive) | 0.124 (inactive) | 0.23 (inactive) | 0.715 | 0.166 (inactive) | 0.727 (inactive) | -0.406 |
| COCCOC(=O)N1C(=O)[C@@]2(c3cc(C#Cc4ccc(OC)cc4)ccc31)[C@H](C(=O)Nc1nc3ccccc3s1)[C@H]1C(=O)O[C@H](c3ccccc3)[C@H](c3ccccc3)N1[C@@H]2c1ccc(OCCO)cc1 | -0.221 (inactive) | 0.0524 | 6.99 (inactive) | 3.22 (inactive) | 1.26 (inactive) | 2.25 (inactive) | -0.45 | 2.03 (inactive) | -1.07 (inactive) | 0.518 |
| C=CC1c2cc(O)c(OC)cc2CCN1Cc1cc2c(cc1Br)OCO2 (stereo not given) | -1.93 (inactive) | 0.274 | 15.1 (active) | 3.15 (inactive) | 1.57 (inactive) | 1.01 (inactive) | 0.0469 | -6.22 (inactive) | -3.87 (inactive) | -4.16 |
| [N-]=[N+]=NCc1ccccc1C[C@@]1(C(=O)N2CCCCC2)N=C(c2ccc(OCCCO)cc2)O[C@@H]1c1ccccc1 | -0.184 (inactive) | 0.0323 | 25.2 (active) | 14.3 (active) | 2.13 (inactive) | 2.51 (inactive) | 0.893 | -2.02 (inactive) | -0.495 (inactive) | -1.49 |
| COCCOC(=O)N1C(=O)[C@@]2(c3cc(C#CC4(O)CCCCCC4)ccc31)[C@H](c1ccc(O)cc1)N1[C@H](c3ccccc3)[C@H](c3ccccc3)OC(=O)[C@H]1[C@@H]2C(=O)NC[C@H](O)c1ccccc1 | -0.686 (inactive) | 0.405 | 1.14 (inactive) | 0.487 (inactive) | -1.17 (inactive) | 0.196 (inactive) | 0.101 | 1.97 (inactive) | 0.895 (inactive) | 1.2 |
| C#CCN([C@@H](Cc1ccc(O)cc1)C(=O)OC)[C@@H](/C=C/C1CC1)[C@H](O)Cc1ccccc1 | -1.08 (inactive) | -0.294 | 3.41 (inactive) | 0.761 (inactive) | -0.824 (inactive) | 0.353 (inactive) | -0.839 | 0.544 (inactive) | -0.606 (inactive) | -1.58 |
| [N-]=[N+]=NCc1ccccc1[C@@H]1OC(c2ccc(OCCCO)cc2)=N[C@]1(CCS(=O)(=O)c1ccccc1)C(=O)NCC(O)CO (stereo not given in full) | 0.766 (inactive) | 0.546 | 24.8 (active) | 8.05 (active) | 0.619 (inactive) | 0.158 (inactive) | 2.02 | 0.861 (inactive) | 1.78 (inactive) | 2.57 |
| C=CCC(OC(C)=O)[C@@H]1[C@@H](N(Cc2cc3ccccc3o2)C(=O)c2ccc(-c3ccccc3)cc2)c2cc(OCCCO)ccc2N1C(=O)c1ccc2ccccc2c1 (stereo not given in full) | -0.966 (inactive) | 0.187 | 0.923 (inactive) | 0.354 (inactive) | 0.216 (inactive) | 0.161 (inactive) | -0.109 | -1.08 (inactive) | -0.72 (inactive) | 0.869 |
| CN1C(=O)C2C=CC(C(O)COCc3ccccc3)N(N(c3ccccc3)c3ccccc3)C2C1=O (stereo not given) | -0.339 (inactive) | 0.479 | 3.65 (inactive) | 1.49 (inactive) | 0.361 (inactive) | 1.07 (inactive) | -0.849 | 1.58 (inactive) | -4.42 (inactive) | 0.262 |
| COc1cc2c(cc1OC)CN(C(=O)[C@@H]1[C@H]3C(=O)O[C@H](c4ccccc4)[C@H](c4ccccc4)N3[C@H](c3ccc(OCCO)cc3)[C@@]13C(=O)Nc1ccc(C#CC4(O)CCCCCC4)cc13)CC2 | 3.13 (inactive) | 0.246 | 4.33 (inactive) | 1.05 (inactive) | 0.785 (inactive) | -1.27 (inactive) | 2.48 | 0.737 (inactive) | 0.802 (inactive) | 1.82 |
| C=CCC(OC(C)=O)[C@@H]1[C@@H](N(Cc2cc3ccccc3o2)C(=O)c2ccc(C)cc2)c2cc(OCCCO)ccc2N1C(=O)Cc1ccc(OC)cc1 (stereo not given in full) | 1.72 (inactive) | 0.25 | 1.19 (inactive) | 0.794 (inactive) | -0.528 (inactive) | 0.211 (inactive) | -0.0745 | 0.391 (inactive) | 0.652 (inactive) | 1.72 |
| CCOC(=O)C[C@H]1[C@H](OC(=O)Cc2ccc3c(c2)OCO3)[C@@H](NC(=O)Cc2ccc(OC)cc2)c2cc(OCCCO)ccc2N1C(=O)c1ccc2ccccc2n1 | 2.96 (inactive) | 0.0889 | 3.63 (inactive) | -0.486 (inactive) | -1.03 (inactive) | -1.01 (inactive) | 1.29 | -1.03 (inactive) | 1.04 (inactive) | 1.05 |
| COc1ccc([Si](C)(C)[C@@H]2[C@@H](CCO)O[C@]3(C(=O)N(Cc4ccc(N5CCCCC5=O)cc4)c4ccccc43)[C@H]2C)cc1 | 0.968 (inactive) | 0.145 | 26 (active) | 21.8 (active) | 0.892 (inactive) | 2.63 (inactive) | 0.703 | 0.381 (inactive) | 0.706 (inactive) | 2.1 |
| C=C(/C(=C/C[C@H](OC(C)=O)c1cccc(OCCO)c1)c1cnc2ccccc2c1)C(C)C | -0.0902 (inactive) | -0.0141 | 18.7 (active) | 3.44 (inactive) | 1.67 (inactive) | 1.12 (inactive) | -0.343 | 0.175 (inactive) | -0.456 (inactive) | -0.923 |
| CCOC(=O)C[C@H]1[C@H](OC(=O)c2cc3ccccc3oc2=O)[C@@H](NC(=O)c2ccc(-c3ccccc3)cc2)c2cc(OCCCO)ccc2N1C(=O)c1ccccc1 | 1.27 (inactive) | 0.0839 | 0.697 (inactive) | -1.44 (inactive) | -0.249 (inactive) | -2.22 (inactive) | 0.683 | -1.47 (inactive) | 0.178 (inactive) | 0.748 |
| CCOC(=O)C1=CC[C@@H](c2cccc(Cl)c2)N(S(=O)(=O)c2ccc(C)cc2)C1 | 0.065 (inactive) | 0.0166 | 2.31 (inactive) | -0.389 (inactive) | -0.423 (inactive) | -1.89 (inactive) | 1.02 | 0.201 (inactive) | -0.927 (inactive) | -0.736 |
| CC1=C[C@@]2(CO)C(=O)[C@]3(CO3)[C@@H]1[C@H]1[C@]2(C)C=C(CO)C(=O)[C@]12CO2 | 0.806 (inactive) | -0.148 | 0.0442 (inactive) | 0.446 (inactive) | 0.429 (inactive) | 0.156 (inactive) | -0.0631 | -0.35 (inactive) | -1.07 (inactive) | -1.14 |
| C=CCC(OC(C)=O)[C@@H]1[C@@H](N(Cc2cccc3ccccc23)C(=O)Cc2ccc(F)cc2)c2cc(OCCCO)ccc2N1C(=O)c1ccc2ccccc2n1 (stereo not given in full) | 0.518 (inactive) | 0.0477 | 1.05 (inactive) | 0.167 (inactive) | -0.315 (inactive) | 0.0897 (inactive) | 0.103 | -0.126 (inactive) | 0.619 (inactive) | 1.94 |
| COc1cc(CO)cc(I)c1O[C@H]1C=C(C(=O)NCCO)C[C@@H](NCc2ccc(F)cc2)[C@@H]1O | 0.548 (inactive) | -0.24 | 21.8 (active) | 5.43 (inactive) | 4.03 (inactive) | 1.36 (inactive) | 0.325 | -1.07 (inactive) | -1.05 (inactive) | -0.994 |
| CCCCCCCCCCC(O)C1C=CC2C(=O)N(C)C(=O)C2N1NC(=O)OC(C)(C)C (stereo not given) | -3.07 (inactive) | -0.239 | 8.95 (active) | 2.45 (inactive) | -1.28 (inactive) | 1.81 (inactive) | -1.36 | -0.67 (inactive) | -7.78 (inactive) | -3.78 |
| COC(=O)[C@@]1(Cc2ccc(OC)cc2)[C@H]2c3cc(C(=O)N4CCCC4)n(Cc4cccc5ccccc45)c3C[C@H]2CN1C(=O)c1ccccc1 | -0.492 (inactive) | 0.258 | 3.9 (inactive) | 0.408 (inactive) | 1.48 (inactive) | 0.983 (inactive) | 0.0019 | 0.208 (inactive) | 1.74 (inactive) | -1.45 |
| COc1ccccc1CN1C(=O)c2ccccc2[C@](Cc2ccccc2I)(C(=O)NCC(F)(F)F)[C@@H]1c1ccc(CO)cc1 | -0.566 (inactive) | 0.126 | 5.37 (inactive) | 0.82 (inactive) | 2.38 (inactive) | 0.401 (inactive) | -0.317 | 1.71 (inactive) | -1.73 (inactive) | -1.05 |
| NC(=O)N1C(=O)C2C(C1=O)C1C=C(CCCO)C2C(c2cccs2)N1Cc1cccc(OC(F)(F)F)c1 (stereo not given) | -0.19 (inactive) | 0.135 | 8.85 (active) | 1.42 (inactive) | -0.569 (inactive) | 0.872 (inactive) | 0.323 | 2.15 (inactive) | 0.0752 (inactive) | -1.12 |
| CC=CC(O)C1C=CC2C(=O)N(c3ccccc3)C(=O)C2N1Nc1ccccc1F (stereo not given) | -0.857 (inactive) | 0.762 | 4.36 (inactive) | 1.24 (inactive) | 0.164 (inactive) | 0.512 (inactive) | -0.819 | -1.11 (inactive) | -2.88 (inactive) | -2 |
